We go through 15 compounds from PubChem BioAssay.

Assay [1] can be described thus: A549 cell viability effects, profiling panel, calcein-AM fluorescence, 48 h, basal (AID 1162). To be noted: higher = more signal.
Assay [2] can be described thus: adipocyte viability effects, profiling panel, cell-based, 3T3-L1 adipocytes, calcein-AM fluorescence, 48 h, basal (AID 1163). To be noted: 3T3-L1 adipocytes viability, higher = more signal.
The nature of assay [3]: HepG2 cell viability effects, profiling panel, calcein-AM fluorescence, 48 h, basal (AID 1164). To be noted: higher = more signal.
Assay [4] can be described thus: MM1S cell viability effects, profiling panel, calcein-AM fluorescence, 48 h, basal (AID 1165).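 Also: viability of MM1S multiple myeloma cells under basal unstimulated conditions.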 To be noted: higher = more signal.
Assay [5] is described as follows: basal RPMI8226 viability, no added stimulus, profiling panel, cell-based, calcein-AM fluorescence, 48 h, PK04 Diversity Set (AID 1166).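 Also: cells grown under basal conditions without added stimulus.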 To be noted: RPMI8226 myeloma viability, higher = more signal.
The nature of assay [6]: basal HepG2 mitochondrial membrane potential changes, profiling panel, cell-based, JC-1 fluorescence, 24 h, 100 nL compound (AID 1167). The conditions noted are these: higher = more signal.
Assay [7] in a line: basal 3T3-L1 adipocyte mitochondrial potential changes, profiling panel, cell-based, JC-1 fluorescence, 3T3-L1 adipocytes, 24 h, 100 nL compound (AID 1168). To be noted: JC-1 mitochondrial fluorescence, higher = more signal, called active from +8 up or from −8 down.
Assay [8] can be described thus: basal RPMI8226 mitochondrial membrane potential changes, profiling panel, cell-based, JC-1 fluorescence, 24 h, 100 nL compound (AID 1169). The conditions noted are these: RPMI8226 myeloma, JC-1 mitochondrial potential fluorescence, higher = more signal.
Assay [9] can be described thus: basal MM1S mitochondrial membrane potential changes, profiling panel, cell-based, JC-1 fluorescence, 24 h, 100 nL compound (AID 1170). To be noted: higher = more signal.
Assay [10] in a line: A549 lung cancer cell viability effects, profiling panel, resazurin fluorescence, 24 h, PK04 Diversity Set (AID 1171). The conditions noted are these: higher = more signal, called active from +8 up or from −8 down. On the technique in general: The colour change of resazurin is a common sign of viable cells or microbes.

Calls of active or inactive are those of the source.
Also: test concentration not given here.

On to `CN(C)CCCNC(=O)[C@@]1(C)c2ccccc2C(=O)N(Cc2ccccc2)[C@H]1c1ccc(CO)cc1`, for which the z-score was 0.0156 in [1]; 0.451 in assay [2]; 0.339 in [3]; -0.748 in [4]; 0.3 in assay [5]; 0.303 in [6]. The z-score was 0.457 (inactive) in assay [7], -0.798 in assay [8], 0.445 in assay [9] and 0.356 (inactive) in [10].

Consider `[N-]=[N+]=NCc1ccccc1[C@@H]1OC(c2ccc(OCCCO)cc2)=N[C@]1(CCS(=O)(=O)c1ccccc1)C(=O)NCC(O)CO` (stereo not given in full), for which the z-score in assay [1] is 1.3; in assay [2], 0.273; in assay [3], 1.4; in [4], 0.481; in [5], 1.67; in assay [6] it was -0.142. Further, the z-score in assay [7] was 0.0693 (inactive); in assay [8], -0.0493; in assay [9], -0.198; in [10] it was -0.911 (inactive).

Take `COC(=O)[C@@]1(Cc2ccccc2)[C@@H]2C(=CC(=O)[C@H]2CC(=O)C(=O)N(C)C)CN1C(=O)c1ccccc1`: the z-score was 0.349 in assay [1]; 0.108 in assay [2]; 0.11 in assay [3]; -2.52 in [4]; -1.81 in [5]; 2.58 in [6]. Further, the z-score in assay [7] is -0.0995 (inactive); in [8], -0.791; in assay [9] it was -2.68; in [10], -1.11 (inactive).

Take `CC(C)[Si](C#C[Si](C(C)C)(C(C)C)C(C)C)(O[C@H](C)c1cn([C@H](CO)Cc2ccccc2)nn1)C(C)C`: the z-score in assay [1] was 1.11; in [2], -0.355; in assay [3], 0.341; in assay [4], -2.37; in assay [5], 0.482; in assay [6], 0.376. The z-score in assay [7] is 0.727 (inactive); in assay [8], 0.362; in assay [9], -0.156; in [10], 0.637 (inactive).

For the compound `COCCCNC(=O)[C@]1(CCS(=O)(=O)c2ccccc2)N=C(c2ccc(OCCCO)cc2)O[C@@H]1c1ccccc1CN=[N+]=[N-]`, the z-score in assay [1] was 1.61; in assay [2], 0.652; in [3], 1.15; in assay [4], 0.114; in assay [5], 0.0901; in assay [6], 0.542. Moreover, the z-score in assay [7] is 0.482 (inactive); in [8], -0.393; in assay [9] it was -1.34; in assay [10], -0.97 (inactive).

Regarding `C[C@]1(C(=O)NC2CC2)c2ccccc2C(=O)N(Cc2ccccc2)[C@H]1c1ccc(CO)cc1`, the z-score in assay [1] is 0.395; in [2], 1.51; in assay [3] it was -0.577; in assay [4] it was 0.855; in assay [5], -0.655; in assay [6], 1.66. Further, the z-score in assay [7] was 0.195 (inactive); in assay [8], -0.0462; in assay [9], 0.263; in assay [10] it was 0.54 (inactive).

As for `[N-]=[N+]=NCc1ccccc1[C@H]1OC(c2ccc(OCCCO)cc2)=N[C@@]1(CCS(=O)(=O)c1ccccc1)C(=O)N1CCCCC1`, the z-score in [1] was 0.481; in [2], 1.03; in [3] it was -0.0898; in [4], -0.133; in assay [5], -0.946; in assay [6], -0.0617. In addition, the z-score in [7] is 1.04 (inactive); in assay [8], -1.11; in assay [9], -1.11; in assay [10] it was -0.743 (inactive).

Turning to `CC[C@H]1C2=C3C(CC[C@H]4C(OCc5ccc(F)cc5C(F)(F)F)OC[C@](C)([C@@H]34)N(C(=O)OC(C)(C)C)C2)C(COC)C1COC` (stereo not given in full), the z-score in assay [1] is -0.266; in assay [2], -0.851; in [3], 0.309; in [4] it was 0.0661; in assay [5], -0.307; in assay [6] it was 1.38. For the same compound, the z-score in [7] was -0.159 (inactive); in assay [8], -0.182; in [9] it was -1.53; in assay [10], -0.515 (inactive).

`COc1ccc(NC(=O)O[C@H]2[C@H](OC(=O)Nc3ccccc3)[C@@H](OC(=O)Nc3ccccc3)[C@@H](OC)O[C@@H]2CO)cc1`: the z-score in assay [1] was -1.42; in [2], 0.635; in assay [3], -1.17; in [4], -1.18; in [5] it was -2.26; in assay [6], -0.107. In addition, the z-score is -0.261 (inactive) in [7], -0.765 in assay [8], -1.06 in assay [9] and -2.97 (inactive) in assay [10].

On to `COc1cc(CO)cc(I)c1O[C@H]1C=C(C(=O)NCCO)C[C@@H](NCc2ccc(F)cc2)[C@@H]1O`, for which the z-score is 0.56 in assay [1]; 0.385 in assay [2]; 2.22 in assay [3]; -2.35 in assay [4]; -0.456 in assay [5]; 0.871 in assay [6]. The z-score in assay [7] was -0.389 (inactive); in assay [8], -0.251; in [9], -2.07; in [10] it was -0.183 (inactive).

As to `CCCCO[C@H]1C[C@H]2C(I)=C[C@@H]1C(=O)[C@]21CO1`, the z-score in [1] is -0.788; in assay [2] it was -0.894; in [3], -0.534; in assay [4] it was -1.98; in assay [5], -1.16; in assay [6], -1.39. Further, the z-score in assay [7] was -0.0178 (inactive); in assay [8], 0.432; in assay [9], -0.569; in assay [10], 0.0651 (inactive).

`COC(=O)c1cn(C[C@@H](Cc2ccccc2)NC(=O)N[C@H](CO)CCc2oc(C(C)=O)c(C(=O)OC)c2C(=O)OC)nn1`: the z-score in assay [1] was -0.282; in [2], 0.53; in assay [3] it was -0.0248; in assay [4], 0.408; in [5], 0.206; in [6], 0.629. In addition, the z-score in assay [7] is 1.09 (inactive); in assay [8] it was -0.0706; in assay [9], 0.962; in [10], 0.0604 (inactive).

For `O=C(CS)NCCCCCCNC(=O)[C@H]1C[C@H]2C(=O)N[C@@H](Cc3ccccc3)C(=O)N2[C@H]1c1ccc(O)cc1`, the z-score in [1] was 0.215; in assay [2], 0.0724; in assay [3], -0.521; in assay [4], -1.51; in [5], 0.388; in [6], -1.57. The z-score in [7] was -1.09 (inactive); in assay [8], -0.254; in assay [9], 0.046; in assay [10], 1.26 (inactive).

In the case of `O=C(NCC(F)(F)F)[C@@H]1c2ccccc2C(=O)N(Cc2ccc(OC(F)(F)F)cc2)[C@H]1c1ccc(CO)cc1`, the z-score in assay [1] was 0.0723; in assay [2] it was -0.302; in assay [3] it was -0.27; in assay [4], -0.404; in assay [5], -0.207; in assay [6] it was 1.66. Moreover, the z-score was 0.506 (inactive) in [7], 0.941 in [8], -0.54 in [9] and 1.01 (inactive) in [10].

Take `COC(=O)[C@@]1(Cc2ccc(OC)cc2)[C@H]2c3cc(C(=O)N4CCCC4)n(Cc4cccc5ccccc45)c3C[C@H]2CN1C(=O)c1ccccc1`: the z-score in [1] was -0.249; in assay [2], -0.305; in assay [3], 1.39; in assay [4], -0.47; in assay [5] it was -0.718; in assay [6], 2.15. Moreover, the z-score was -0.198 (inactive) in assay [7], -0.427 in assay [8], -1.26 in assay [9] and -0.506 (inactive) in assay [10].
